# Biological target: TIMM44
# Test: pooled miR-30 sensor sort-seq; sequence = guide strand
# Conditions: shRNA
row,Sequence,sensor-assay potency score (higher = more potent)
1,ATCACTTTTACTGACTTCGTGA,0.235
2,TTCTCTTCCGGAGTCGCTGGGG,-0.531
3,TAAGTAGCTTCATAGCACCAGT,-0.441
4,TGACATTATCTAGCAAGCCGGA,-1.13
5,TTCCGTAGCACCTCGCTCGTCC,1.18

# Biological target: TIMM50
# Test: as above
# Conditions: shRNA
row,Sequence,sensor-assay potency score (higher = more potent)
1,TTGAAATATTTGTATGTCCGGC,-0.0672
2,TGAAATATCCTTTACATGGTGT,0.0469
3,TGATCATCTGTCTATAATCTTT,-1.49
4,TATCAATGAGTGGAAACGCAGT,-1.04
5,TAGACGACGCTCACAGTCCCAC,-0.936
6,ATTCAGACATGAAATATCCTTT,0.389
7,TACATGGTGTCCATCCATGTAT,-1
8,TGTCCATCCATGTATCTTGTGG,-0.521
9,TTGCTTCTGACTAGTCTCCTGG,-0.18
10,TTTGCTTCTGACTAGTCTCCTG,-0.00854
11,TTCTGCTTGTTGGACTTGGAGA,-1.03

# Biological target: TJP3
# Test: as above
# Conditions: shRNA
row,Sequence,sensor-assay potency score (higher = more potent)
1,TTCAGTGACAGGTTCTGGCTAG,0.155
2,TCTAGTTTGATGATCTTGGAGG,-0.916
3,TACAACCATGGATCCACCGGGC,-0.563
4,TACCACGTCAGATACAACCATG,-1.34
5,TAGAATGAGATCTCCTTCCTGC,0.597
6,TTCTGGAATCTACTGAACTTTC,-1.4
7,TCGTAGTCGCTGTTAACGCGGC,-0.824
8,ATAGGTTCGCATGCTGTCCTGT,-0.0267
9,TTGACGCCAAACTCTTCGCTGT,-0.592
10,TTGAGCTCCTGGTACCAGGTGT,0.444
11,TTCATCTGCACGTCCTGCCGTG,-0.0273
12,ATCGTCTTCATCCGAGTCCTGG,-0.452

# Biological target: TKT
# Test: as above
# Conditions: shRNA
row,Sequence,sensor-assay potency score (higher = more potent)
1,TTCTGGTAGATGTCCATCTGGT,-0.51
2,TTTTTGCTCTGGATCTGGCTGT,0.312
3,TTGCTCTTCAGGACCACCTTGG,-0.197
4,TAGATGATGGCATTTTCTGGGC,-0.904
5,TAAAAGACAGTTGATGTGGGGA,0.52
6,TTGTCCCCAACTTTGTAGCTGG,-0.755
7,TTTCTTTCTTCAGCAGTTCGGC,-0.762
8,TCCTTTTTGAAGATCTCCGAGA,-0.964
9,TTGAAGATCTCCGAGAAGGTGG,0.421
10,TTGTCCAGCTTATAGATGCTGG,-1.07
11,TTGTCGAAGTATTTGCCGGTGT,-0.129
12,TTGATGTGGGGACTGACCGAAA,-0.805

# Reference: the OligoGym collection
